# Legend:
# Assay in all cases: DAPPL (digital affinity profiling via proximity ligation, sequencing); 10 mM Tris-HCl pH 7.5, 50 mM NaCl, 1 mM DTT, 4% glycerol, room temperature, 30 min; GST-TFs on glutathione beads, 16-mer random dsDNA library, 0.1% formaldehyde crosslink after washing; high values mean tight binding
# [1] = molecular target: T1, FEV (Homo sapiens, UniProt Q99581 1-238); details: protein: recombinant; tags: N-terminal GST; dsDNA, one strand shown
# T1 sequence: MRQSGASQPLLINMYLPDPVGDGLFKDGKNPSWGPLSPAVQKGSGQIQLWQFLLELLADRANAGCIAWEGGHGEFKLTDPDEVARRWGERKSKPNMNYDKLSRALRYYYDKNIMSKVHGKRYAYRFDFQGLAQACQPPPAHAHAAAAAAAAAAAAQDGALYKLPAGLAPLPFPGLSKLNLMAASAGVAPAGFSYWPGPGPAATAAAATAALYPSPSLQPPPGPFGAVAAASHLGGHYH
# Procedure, shortened: (§1)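 Yeast served to express human transcription factors as GST fusions, which were then captured on glutathione beads and labelled with DNA barcodes. Pooled with a tag-only sample, they were incubated with 200 nmole of a 16-mer random double-stranded DNA library for 30 min at room temperature in Tris/NaCl/DTT/glycerol buffer, washed, crosslinked with 0.1% formaldehyde, ligated by proximity, amplified by PCR and sequenced. Dividing each hexamer's read frequency for a factor by its frequency for the tag-only sample gives the binding signal.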
# [2] = molecular target: ETV5 (Homo sapiens, UniProt P41161 1-510); details: protein: recombinant; tags: N-terminal GST; dsDNA, one strand shown
# Procedure, shortened: as §1
# [3] = molecular target: HSF1 (Homo sapiens, UniProt Q00613 1-529); details: protein: recombinant; tags: N-terminal GST; chain copies: 3; dsDNA, one strand shown
# Procedure, shortened: as §1
# [4] = molecular target: T2, SPIC (Homo sapiens, UniProt Q8N5J4 1-248); details: protein: recombinant; tags: N-terminal GST; dsDNA, one strand shown
# T2 sequence: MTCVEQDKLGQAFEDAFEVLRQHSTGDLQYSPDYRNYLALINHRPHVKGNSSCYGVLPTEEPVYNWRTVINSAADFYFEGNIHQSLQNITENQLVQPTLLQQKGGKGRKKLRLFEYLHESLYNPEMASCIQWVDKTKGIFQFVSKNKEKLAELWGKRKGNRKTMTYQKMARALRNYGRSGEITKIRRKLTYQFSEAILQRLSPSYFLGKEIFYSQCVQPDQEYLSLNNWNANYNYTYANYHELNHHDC
# Procedure, shortened: as §1
# [5] = molecular target: ELF4 (Homo sapiens, UniProt Q99607 1-663); details: protein: recombinant; tags: N-terminal GST; dsDNA, one strand shown
# Procedure, shortened: as §1
# [6] = molecular target: T3, ELK4 (Homo sapiens, UniProt P28324-2 1-405); details: protein: recombinant; tags: N-terminal GST; dsDNA, one strand shown
# T3 sequence: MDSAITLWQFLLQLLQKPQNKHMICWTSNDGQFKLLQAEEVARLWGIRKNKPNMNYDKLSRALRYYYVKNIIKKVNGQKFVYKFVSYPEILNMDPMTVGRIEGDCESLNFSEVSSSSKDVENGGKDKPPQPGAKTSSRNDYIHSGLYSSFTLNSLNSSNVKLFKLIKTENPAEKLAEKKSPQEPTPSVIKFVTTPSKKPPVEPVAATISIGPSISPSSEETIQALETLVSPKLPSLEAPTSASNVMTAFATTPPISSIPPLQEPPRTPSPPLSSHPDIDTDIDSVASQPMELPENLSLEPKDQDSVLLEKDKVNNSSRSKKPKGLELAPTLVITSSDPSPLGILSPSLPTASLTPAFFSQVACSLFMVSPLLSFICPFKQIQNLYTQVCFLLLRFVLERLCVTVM
# Procedure, shortened: as §1
# [7] = molecular target: T4, ETV2 (Homo sapiens, UniProt O00321 1-342); details: protein: recombinant; tags: N-terminal GST; dsDNA, one strand shown
# T4 sequence: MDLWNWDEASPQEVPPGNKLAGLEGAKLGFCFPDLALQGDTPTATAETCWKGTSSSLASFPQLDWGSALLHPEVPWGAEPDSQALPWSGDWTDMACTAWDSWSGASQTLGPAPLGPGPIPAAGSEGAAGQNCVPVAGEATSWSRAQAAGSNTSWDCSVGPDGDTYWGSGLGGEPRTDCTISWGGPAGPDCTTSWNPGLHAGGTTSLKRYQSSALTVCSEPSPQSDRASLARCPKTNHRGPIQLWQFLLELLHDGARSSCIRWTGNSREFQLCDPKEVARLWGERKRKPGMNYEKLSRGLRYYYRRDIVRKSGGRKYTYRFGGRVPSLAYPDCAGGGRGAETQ
# Procedure, shortened: as §1
# [8] = molecular target: T5, ELF3 (Homo sapiens, UniProt P78545 1-371); details: protein: recombinant; tags: N-terminal GST; dsDNA, one strand shown
# T5 sequence: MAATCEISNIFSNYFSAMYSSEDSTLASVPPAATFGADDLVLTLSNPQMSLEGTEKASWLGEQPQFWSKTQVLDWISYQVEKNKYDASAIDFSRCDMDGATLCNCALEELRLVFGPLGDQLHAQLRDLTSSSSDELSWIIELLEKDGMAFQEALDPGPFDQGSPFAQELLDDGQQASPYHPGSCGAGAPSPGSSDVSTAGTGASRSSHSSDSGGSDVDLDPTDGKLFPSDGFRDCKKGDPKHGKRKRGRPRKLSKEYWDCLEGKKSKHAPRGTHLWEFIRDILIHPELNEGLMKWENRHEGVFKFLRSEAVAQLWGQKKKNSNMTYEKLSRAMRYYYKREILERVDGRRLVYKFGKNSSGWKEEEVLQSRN
# Procedure, shortened: as §1
# [9] = molecular target: CRX (Homo sapiens, UniProt O43186 1-299); details: protein: recombinant; tags: N-terminal GST; dsDNA, one strand shown
# Procedure, shortened: as §1
# [10] = molecular target: ETV1 (Homo sapiens, UniProt P50549 1-477); details: protein: recombinant; tags: N-terminal GST; dsDNA, one strand shown
# Procedure, shortened: as §1
# Sequence of ETV1 (P50549 whole entry): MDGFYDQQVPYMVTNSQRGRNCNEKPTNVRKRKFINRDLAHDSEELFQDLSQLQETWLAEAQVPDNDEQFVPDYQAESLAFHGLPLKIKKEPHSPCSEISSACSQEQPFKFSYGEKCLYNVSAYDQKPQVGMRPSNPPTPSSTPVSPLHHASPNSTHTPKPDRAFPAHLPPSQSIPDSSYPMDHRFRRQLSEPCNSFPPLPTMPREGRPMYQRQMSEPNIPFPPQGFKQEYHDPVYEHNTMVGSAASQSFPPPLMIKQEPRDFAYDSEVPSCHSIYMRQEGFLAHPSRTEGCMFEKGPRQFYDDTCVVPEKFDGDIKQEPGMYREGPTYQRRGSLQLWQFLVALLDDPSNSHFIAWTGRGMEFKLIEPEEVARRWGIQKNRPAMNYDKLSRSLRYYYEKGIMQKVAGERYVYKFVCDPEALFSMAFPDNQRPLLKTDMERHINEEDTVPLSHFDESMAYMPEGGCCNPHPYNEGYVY
# Sequence of ELF4 (Q99607 whole entry): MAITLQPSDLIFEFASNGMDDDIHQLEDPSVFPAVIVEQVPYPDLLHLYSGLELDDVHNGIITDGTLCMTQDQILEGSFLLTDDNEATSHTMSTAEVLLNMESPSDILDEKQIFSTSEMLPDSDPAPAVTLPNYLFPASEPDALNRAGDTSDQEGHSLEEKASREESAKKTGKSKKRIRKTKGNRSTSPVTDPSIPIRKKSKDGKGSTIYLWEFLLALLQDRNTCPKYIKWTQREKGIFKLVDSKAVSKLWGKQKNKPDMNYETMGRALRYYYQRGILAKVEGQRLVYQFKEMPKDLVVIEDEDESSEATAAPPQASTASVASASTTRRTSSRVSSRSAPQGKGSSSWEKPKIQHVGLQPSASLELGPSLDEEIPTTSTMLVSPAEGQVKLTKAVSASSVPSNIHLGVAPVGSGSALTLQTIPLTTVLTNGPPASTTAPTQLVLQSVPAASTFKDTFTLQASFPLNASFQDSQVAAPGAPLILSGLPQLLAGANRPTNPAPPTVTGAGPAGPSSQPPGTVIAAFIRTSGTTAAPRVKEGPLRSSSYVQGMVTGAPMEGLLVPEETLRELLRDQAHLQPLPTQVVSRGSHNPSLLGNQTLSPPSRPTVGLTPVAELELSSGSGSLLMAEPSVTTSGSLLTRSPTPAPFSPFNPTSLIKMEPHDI
# Sequence of HSF1 (Q00613 whole entry): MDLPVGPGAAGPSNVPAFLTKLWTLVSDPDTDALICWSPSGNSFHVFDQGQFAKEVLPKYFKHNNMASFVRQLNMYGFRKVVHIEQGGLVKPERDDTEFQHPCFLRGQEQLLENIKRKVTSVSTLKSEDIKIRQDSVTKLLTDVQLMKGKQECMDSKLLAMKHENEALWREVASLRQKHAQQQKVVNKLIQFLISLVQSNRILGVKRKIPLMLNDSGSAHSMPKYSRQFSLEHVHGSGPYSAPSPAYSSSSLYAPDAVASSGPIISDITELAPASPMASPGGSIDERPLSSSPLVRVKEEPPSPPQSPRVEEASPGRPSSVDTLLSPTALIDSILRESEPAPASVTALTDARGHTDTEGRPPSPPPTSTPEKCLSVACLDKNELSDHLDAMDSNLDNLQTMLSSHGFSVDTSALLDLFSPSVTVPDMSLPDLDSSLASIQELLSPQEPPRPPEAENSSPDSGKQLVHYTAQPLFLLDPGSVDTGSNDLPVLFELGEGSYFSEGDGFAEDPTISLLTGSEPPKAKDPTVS
# Sequence of ETV5 (P41161 whole entry): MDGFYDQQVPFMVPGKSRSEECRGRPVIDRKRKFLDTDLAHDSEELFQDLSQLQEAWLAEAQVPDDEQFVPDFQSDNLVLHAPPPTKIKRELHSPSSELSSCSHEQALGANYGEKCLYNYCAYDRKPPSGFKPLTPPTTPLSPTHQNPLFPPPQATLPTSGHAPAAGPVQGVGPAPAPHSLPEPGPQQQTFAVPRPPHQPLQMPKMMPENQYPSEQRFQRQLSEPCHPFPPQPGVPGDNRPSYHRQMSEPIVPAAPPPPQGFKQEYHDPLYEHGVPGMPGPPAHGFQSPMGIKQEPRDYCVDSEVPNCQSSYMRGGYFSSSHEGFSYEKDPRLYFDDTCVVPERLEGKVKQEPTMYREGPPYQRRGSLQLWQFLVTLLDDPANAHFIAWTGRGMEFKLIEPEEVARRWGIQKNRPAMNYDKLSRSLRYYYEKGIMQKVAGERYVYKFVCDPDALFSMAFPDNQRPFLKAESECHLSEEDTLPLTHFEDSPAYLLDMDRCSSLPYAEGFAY
# Sequence of CRX (O43186 whole entry): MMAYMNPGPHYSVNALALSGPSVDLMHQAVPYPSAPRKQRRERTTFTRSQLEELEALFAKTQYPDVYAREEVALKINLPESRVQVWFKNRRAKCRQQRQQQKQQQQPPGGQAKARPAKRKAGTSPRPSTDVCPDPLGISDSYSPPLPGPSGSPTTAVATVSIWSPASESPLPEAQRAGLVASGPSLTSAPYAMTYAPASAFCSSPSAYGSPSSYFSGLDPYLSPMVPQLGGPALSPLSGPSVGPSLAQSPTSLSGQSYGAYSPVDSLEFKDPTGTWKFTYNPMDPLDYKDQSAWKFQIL
Sequence,binding signal [1],binding signal [2],binding signal [3],binding signal [4],binding signal [5],binding signal [6],binding signal [7],binding signal [8],binding signal [9],binding signal [10]
ATGTTC,"1.15 fold enrichment (6-mer frequency, TF over GST control)","1.16 fold enrichment (6-mer frequency, TF over GST control)","2.33 fold enrichment (6-mer frequency, TF over GST control)","1.32 fold enrichment (6-mer frequency, TF over GST control)","1.22 fold enrichment (6-mer frequency, TF over GST control)","1.2 fold enrichment (6-mer frequency, TF over GST control)","1.14 fold enrichment (6-mer frequency, TF over GST control)","1.15 fold enrichment (6-mer frequency, TF over GST control)","1.22 fold enrichment (6-mer frequency, TF over GST control)","1.3 fold enrichment (6-mer frequency, TF over GST control)"
TGGATG,"1.35 fold enrichment (6-mer frequency, TF over GST control)","1.42 fold enrichment (6-mer frequency, TF over GST control)","1.52 fold enrichment (6-mer frequency, TF over GST control)","1.46 fold enrichment (6-mer frequency, TF over GST control)","1.49 fold enrichment (6-mer frequency, TF over GST control)","1.23 fold enrichment (6-mer frequency, TF over GST control)","1.49 fold enrichment (6-mer frequency, TF over GST control)","1.65 fold enrichment (6-mer frequency, TF over GST control)","1.45 fold enrichment (6-mer frequency, TF over GST control)","1.54 fold enrichment (6-mer frequency, TF over GST control)"
TTATGC,"1.24 fold enrichment (6-mer frequency, TF over GST control)","1.3 fold enrichment (6-mer frequency, TF over GST control)","1.58 fold enrichment (6-mer frequency, TF over GST control)","1.55 fold enrichment (6-mer frequency, TF over GST control)","1.31 fold enrichment (6-mer frequency, TF over GST control)","1.33 fold enrichment (6-mer frequency, TF over GST control)","1.22 fold enrichment (6-mer frequency, TF over GST control)","1.48 fold enrichment (6-mer frequency, TF over GST control)","2.28 fold enrichment (6-mer frequency, TF over GST control)","1.32 fold enrichment (6-mer frequency, TF over GST control)"
CTTAAA,"1.21 fold enrichment (6-mer frequency, TF over GST control)","1.21 fold enrichment (6-mer frequency, TF over GST control)","1.65 fold enrichment (6-mer frequency, TF over GST control)","1.21 fold enrichment (6-mer frequency, TF over GST control)","1.12 fold enrichment (6-mer frequency, TF over GST control)","1.11 fold enrichment (6-mer frequency, TF over GST control)","1.1 fold enrichment (6-mer frequency, TF over GST control)","1.2 fold enrichment (6-mer frequency, TF over GST control)","2.38 fold enrichment (6-mer frequency, TF over GST control)","1.25 fold enrichment (6-mer frequency, TF over GST control)"
ACAATC,"1.11 fold enrichment (6-mer frequency, TF over GST control)","1.1 fold enrichment (6-mer frequency, TF over GST control)","1.43 fold enrichment (6-mer frequency, TF over GST control)","1.17 fold enrichment (6-mer frequency, TF over GST control)","1.11 fold enrichment (6-mer frequency, TF over GST control)","1.15 fold enrichment (6-mer frequency, TF over GST control)","1.18 fold enrichment (6-mer frequency, TF over GST control)","1.29 fold enrichment (6-mer frequency, TF over GST control)","1.36 fold enrichment (6-mer frequency, TF over GST control)","1.16 fold enrichment (6-mer frequency, TF over GST control)"
TATATA,"1.21 fold enrichment (6-mer frequency, TF over GST control)","1.28 fold enrichment (6-mer frequency, TF over GST control)","1.42 fold enrichment (6-mer frequency, TF over GST control)","1.21 fold enrichment (6-mer frequency, TF over GST control)","1.31 fold enrichment (6-mer frequency, TF over GST control)","1.38 fold enrichment (6-mer frequency, TF over GST control)","1.08 fold enrichment (6-mer frequency, TF over GST control)","1.35 fold enrichment (6-mer frequency, TF over GST control)","1.63 fold enrichment (6-mer frequency, TF over GST control)","1.18 fold enrichment (6-mer frequency, TF over GST control)"
TTGACA,"1.34 fold enrichment (6-mer frequency, TF over GST control)","1.28 fold enrichment (6-mer frequency, TF over GST control)","1.19 fold enrichment (6-mer frequency, TF over GST control)","1.21 fold enrichment (6-mer frequency, TF over GST control)","1.3 fold enrichment (6-mer frequency, TF over GST control)","1.47 fold enrichment (6-mer frequency, TF over GST control)","1.36 fold enrichment (6-mer frequency, TF over GST control)","1.51 fold enrichment (6-mer frequency, TF over GST control)","1.22 fold enrichment (6-mer frequency, TF over GST control)","1.33 fold enrichment (6-mer frequency, TF over GST control)"

# Reference: PMC7862700, “An all-to-all approach to the identification of sequence-specific readers for epigenetic DNA modifications on cytosine”
